Experiment [1] can be described thus: ATG_TAL_CIS: Attagene CIS-FACTORIAL HepG2 Assay for human TAL Basal Promoter (AID 2282966).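 Also: background control endpoint measuring basal TAL promoter reporter mRNA not a specific factor.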 The settings on record: HepG2 Attagene cis-factorial TAL promoter reporter; actives raise or lower the signal. In a few lines:
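HepG2 cells were transiently transfected with promoter-driven multiplexed reporter units and dosed for 24 h. Reporter mRNA was measured by RT-PCR with capillary electrophoresis fluorescence; bidirectional fits used DMSO as baseline, serving as a background control.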

Experiment [2] can be described thus: ATG_TGFb_CIS: Attagene CIS-FACTORIAL HepG2 Assay for human Transforming Growth Factor (TGF) (AID 2282967). The settings on record: HepG2 Attagene CIS TGFb reporter, mRNA transcription; actives raise or lower the signal. In a few lines:
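Transcript-level reporter readout: HepG2 transfectants, 24 h exposure, RNA to cDNA, reporter-specific PCR, fluorescent primer extension, capillary sizing against ROX standards. Gain- or loss-of-signal relative to DMSO.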

Experiment [3] can be described thus: ATG_VDRE_CIS: Attagene CIS-FACTORIAL HepG2 Assay for human Vitamin D Receptor Element (VDRE) (AID 2282968). The settings on record: HepG2 VDRE cis-reporter transcription, actives raise or lower the signal. An outline of the steps: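 Cell-based multiplexed reporter format in human liver HepG2 cells, 24 h post-dose. Fluorescence from capillary electrophoresis of reporter cDNA gives the signal, with DMSO as negative control and baseline.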

Experiment [4] has as its target Steroid hormone receptor ERR1 (Homo sapiens) (UniProt P11474). The experiment in a line: ATG_ERRa_TRANS: Attagene TRANS-FACTORIAL HepG2 Assay for human Estrogen-Related Receptor alpha (ERRa) (AID 2282971; active = hit-call score of the fitted dose curve at least 0.9, where 1 is the maximum). The settings on record: HepG2 Attagene TRANS reporter, ERRa transactivation. An outline of the steps: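 HepG2 cells transiently transfected with multiplexed GAL4-UAS reporter units reading chimeric ERRa-Gal4 activity; 24 h compound exposure. Reporter mRNA measured by RT-PCR, 6-FAM labelling, HpaI digest and capillary electrophoresis; gain of signal fitted versus DMSO baseline.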

The target of experiment [5] is X-box-binding protein 1 (Homo sapiens) (UniProt P17861). Description: ATG_Xbp1_CIS: Attagene CIS-FACTORIAL HepG2 Assay for human X-box Binding Protein 1 (XBP1) (AID 2282972). The settings on record: HepG2 XBP1 cis-element reporter, Attagene multiplex; actives raise or lower the signal. In a few lines: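 Fluorescence-labelled cDNA fragments from reporter transcripts, separated by capillary electrophoresis, give the signal. Source: HepG2 cells transfected with promoter-driven reporter units, harvested 24 h post-dose. DMSO served as reference for bidirectional curve fitting.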

Experiment [6] can be described thus: ATG_M_19_TRANS: Attagene TRANS-FACTORIAL HepG2 Assay for M19 Transcription Factor (Internal Marker) (AID 2282974; active = hit-call score of the fitted dose curve at least 0.9, where 1 is the maximum). The settings on record: HepG2 Attagene TRANS-FACTORIAL M19 internal marker reporter. An outline of the steps: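 24 h chemical exposure of transiently transfected HepG2 (MRTU library). RNA → oligo(dT) RT → PCR → 6-FAM labelling → HpaI cut → CE fluorescence. Positive-direction fit vs DMSO baseline; background internal-marker readout.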

The target in experiment [7] is Glucocorticoid receptor (Homo sapiens) (UniProt P04150). Description: ATG_GR_TRANS: Attagene TRANS-FACTORIAL HepG2 Assay for human Glucocorticoid Receptor (GR) (AID 2282978; active = hit-call score of the fitted dose curve at least 0.9, where 1 is the maximum;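 also: activators score as hits since higher reporter transcript over DMSO is fitted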). The settings on record: HepG2 Attagene TRANS GR reporter, mRNA transcription. An outline of the steps: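 Transient MRTU transfection of HepG2 (GAL4-UAS reporters, exogenous NR-GAL4 chimeras), 24 h dosing. Readout: reporter transcript via RT-PCR + capillary electrophoresis fluorescence. Positive direction vs DMSO baseline.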

For experiment [8], the target named is Oxysterols receptor LXR-alpha (Homo sapiens) (UniProt Q13133). The experiment in a line: ATG_LXRa_TRANS: Attagene TRANS-FACTORIAL HepG2 Assay for human Liver X Receptor alpha (LXRa) (AID 2282980; active = hit-call score of the fitted dose curve at least 0.9, where 1 is the maximum). The settings on record: HepG2 Attagene TRANS reporter, LXRa transactivation. An outline of the steps:
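HepG2 cells were transiently transfected with multiplexed reporter units driven by chimeric LXRa–GAL4 fusion proteins, then dosed for 24 h. Reporter mRNA was quantified by RT-PCR, fluorescent labelling and capillary electrophoresis; gain of signal fitted against DMSO baseline.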

In experiment [9] the target is Oxysterols receptor LXR-beta (Homo sapiens) (UniProt P55055). The experiment in a line: ATG_LXRb_TRANS: Attagene TRANS-FACTORIAL HepG2 Assay for human Liver X Receptor beta (LXRb) (AID 2282981; active = hit-call score of the fitted dose curve at least 0.9, where 1 is the maximum). The settings on record: HepG2 Attagene TRANS GAL4-LXRb reporter, mRNA. An outline of the steps:
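Gain-of-signal mRNA reporter endpoint, DMSO as negative control. Transiently transfected HepG2 cells carrying the NR-Gal4 chimera and GAL4-UAS reporter units were treated 24 h; transcripts quantified by RT-PCR and capillary electrophoresis fluorescence.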

The nature of experiment [10]: ATG_M_32_TRANS: Attagene TRANS-FACTORIAL HepG2 Assay for M32 Transcription Factor (Internal Marker) (AID 2282984; active = hit-call score of the fitted dose curve at least 0.9, where 1 is the maximum). The settings on record: HepG2 Attagene TRANS M32 internal marker reporter. In a few lines: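 Capillary electrophoresis of 6-FAM-labelled reporter fragments gives the signal; data fitted for gain over DMSO negative control. Source: HepG2 cells bearing transient multiple reporter transcription units, 24 h exposure.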

In experiment [11] the target is Nuclear respiratory factor 1 (Homo sapiens) (UniProt Q16656). Description: ATG_NRF1_CIS: Attagene CIS-FACTORIAL HepG2 Assay for human Nuclear Respiratory Factor 1 (NRF1) Orphan Gene (AID 2282987). The settings on record: HepG2 NRF1 cis-element reporter, Attagene multiplex; actives raise or lower the signal. An outline of the steps: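 Endogenous NRF1-driven reporter transcription measured in transiently transfected human HepG2 liver cells. Readout: reporter mRNA by RT-PCR and capillary electrophoresis with fluorescence detection, 24 h post-dosing. Gain or loss of signal fitted relative to DMSO baseline.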

The nature of experiment [12]: ATG_NFI_CIS: Attagene CIS-FACTORIAL HepG2 Assay for human Nuclear Factor I (NFI) (AID 2282989). The settings on record: HepG2 cis-regulatory reporter, NFI response element transcription; actives raise or lower the signal. In a few lines:
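After transient transfection of HepG2 with cis-promoter reporter constructs and 24 h dosing, RNA is reverse-transcribed, amplified, 6-FAM end-labelled and HpaI-digested before capillary analysis. Bidirectional curve fitting against DMSO.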

Experiment [13] is described as follows: ATG_GAL4_TRANS: Attagene TRANS-FACTORIAL HepG2 Assay for GAL4 (Internal Marker) (AID 2282976; active = hit-call score of the fitted dose curve at least 0.9, where 1 is the maximum). The settings on record: HepG2 Attagene TRANS GAL4 internal marker reporter. An outline of the steps:
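HepG2 cells transiently transfected with multiplexed GAL4-UAS reporter constructs were dosed for 24 h. Reporter mRNA was measured by RT-PCR, 6-FAM primer extension, HpaI digestion and capillary electrophoresis, and gain of signal was fitted relative to DMSO.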

The target in experiment [14] is Transcriptional activator Myb (Homo sapiens) (UniProt P10242). Description: ATG_Myb_CIS: Attagene CIS-FACTORIAL HepG2 Assay for human Myeloblastosis (Myb) Proto-Oncogene Transcription Factor (AID 2282986). The settings on record: HepG2 Attagene CIS-FACTORIAL Myb reporter transcription; actives raise or lower the signal. An outline of the steps: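 HepG2, transient MRTU transfection (cis-element promoters, endogenous TF activity), 24 h compound exposure. Readout: reporter mRNA via RT-PCR, 6-FAM labeling, HpaI digest, capillary electrophoresis. Gain/loss fit vs DMSO.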

The target in experiment [15] is Myc proto-oncogene protein (Homo sapiens) (UniProt P01106). Description: ATG_Myc_CIS: Attagene CIS-FACTORIAL HepG2 Assay for human Myelocytomatosis (Myc) Proto-Oncogene Transcription Factor (AID 2282990). The settings on record: HepG2, Attagene cis-reporter transcription factor activity; actives raise or lower the signal. An outline of the steps:
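Fluorescence intensity of reporter-specific cDNA fragments, separated by capillary electrophoresis, gives the signal. Transfected HepG2 cells carrying cis-promoter reporter constructs are incubated with compound for 24 h; DMSO serves as baseline.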

In experiment [16] the target is Bile acid receptor (Homo sapiens) (UniProt Q96RI1). Description: ATG_FXR_TRANS: Attagene TRANS-FACTORIAL HepG2 Assay for Farnesoid X Receptor (FXR) (AID 2282979; active = hit-call score of the fitted dose curve at least 0.9, where 1 is the maximum;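 also: hits raise reporter mRNA above DMSO so AC50 marks FXR activation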). The settings on record: HepG2 Attagene TRANS FXR-GAL4 reporter transcription. In a few lines: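 HepG2 cells transiently transfected with reporter constructs in which a chimeric FXR-GAL4 protein drives a GAL4-UAS reporter; 24 h compound exposure. Reporter mRNA measured by RT-PCR, FAM labelling, HpaI digestion and capillary electrophoresis; gain-of-signal versus DMSO.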

Experiment [17] can be described thus: ATG_M_06_TRANS: Attagene TRANS-FACTORIAL HepG2 Assay for M06 Transcription Factor (Internal Marker) (AID 2282983; active = hit-call score of the fitted dose curve at least 0.9, where 1 is the maximum). The settings on record: HepG2 Attagene TRANS M06 internal marker reporter. An outline of the steps:
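HepG2 cells transiently transfected with multiplexed GAL4-UAS reporter transcription units; after 24 h compound exposure, reporter mRNA measured by RT-PCR, FAM-labelled primer extension, HpaI digestion and capillary electrophoresis. Gain-of-signal fitted versus DMSO baseline; background control readout.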

Molecules are shown by their SMILES. Inconclusive results are not listed. The source made the active and inactive calls. The calls were made as follows, unless noted: active = hit-call score of the fitted dose curve at least 0.9, where 1 is the maximum; inactive = score below 0.9.

X-box-binding protein 1 (Homo sapiens), sequence (P17861 whole entry, looked up, the tested form may be a part): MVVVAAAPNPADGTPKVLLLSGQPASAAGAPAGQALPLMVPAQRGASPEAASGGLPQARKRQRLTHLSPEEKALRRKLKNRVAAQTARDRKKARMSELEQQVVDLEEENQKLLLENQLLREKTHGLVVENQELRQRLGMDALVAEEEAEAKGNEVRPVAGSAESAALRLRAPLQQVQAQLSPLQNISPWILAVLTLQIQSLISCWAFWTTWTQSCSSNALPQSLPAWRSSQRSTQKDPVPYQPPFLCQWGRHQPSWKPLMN
Glucocorticoid receptor (Homo sapiens), sequence (P04150 whole entry, looked up, the tested form may be a part): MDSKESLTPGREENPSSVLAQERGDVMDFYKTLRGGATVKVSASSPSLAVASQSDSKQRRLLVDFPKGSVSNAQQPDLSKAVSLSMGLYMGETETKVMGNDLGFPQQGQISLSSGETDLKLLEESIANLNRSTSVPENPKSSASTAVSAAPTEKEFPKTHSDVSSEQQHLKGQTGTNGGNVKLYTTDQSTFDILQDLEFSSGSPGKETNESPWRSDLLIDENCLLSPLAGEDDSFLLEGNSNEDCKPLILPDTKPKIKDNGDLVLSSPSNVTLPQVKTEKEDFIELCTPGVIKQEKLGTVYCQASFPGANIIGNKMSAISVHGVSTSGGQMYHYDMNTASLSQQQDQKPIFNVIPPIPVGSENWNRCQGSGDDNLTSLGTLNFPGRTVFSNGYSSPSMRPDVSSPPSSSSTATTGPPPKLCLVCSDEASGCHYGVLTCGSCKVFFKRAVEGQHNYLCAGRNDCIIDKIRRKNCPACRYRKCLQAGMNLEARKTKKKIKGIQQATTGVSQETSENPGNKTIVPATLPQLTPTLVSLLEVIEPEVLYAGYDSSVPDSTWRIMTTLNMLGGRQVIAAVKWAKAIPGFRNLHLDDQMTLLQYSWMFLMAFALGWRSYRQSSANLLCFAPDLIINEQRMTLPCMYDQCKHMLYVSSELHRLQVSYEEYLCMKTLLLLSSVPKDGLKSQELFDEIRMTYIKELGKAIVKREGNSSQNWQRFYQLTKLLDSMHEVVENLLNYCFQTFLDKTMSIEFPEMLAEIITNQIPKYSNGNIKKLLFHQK
Oxysterols receptor LXR-alpha (Homo sapiens), sequence (Q13133 whole entry, looked up, the tested form may be a part): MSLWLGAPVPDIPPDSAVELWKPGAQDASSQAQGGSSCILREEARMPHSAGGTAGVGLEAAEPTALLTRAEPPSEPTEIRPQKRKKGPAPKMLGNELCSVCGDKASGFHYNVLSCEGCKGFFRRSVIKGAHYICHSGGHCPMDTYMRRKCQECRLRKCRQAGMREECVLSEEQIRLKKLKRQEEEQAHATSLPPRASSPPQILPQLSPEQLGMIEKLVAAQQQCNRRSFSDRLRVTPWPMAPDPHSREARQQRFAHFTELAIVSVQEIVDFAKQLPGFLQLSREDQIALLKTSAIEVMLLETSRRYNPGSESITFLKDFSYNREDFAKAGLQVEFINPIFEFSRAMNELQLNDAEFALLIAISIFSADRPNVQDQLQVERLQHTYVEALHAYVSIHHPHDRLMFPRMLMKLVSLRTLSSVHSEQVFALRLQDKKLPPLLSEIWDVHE
Myc proto-oncogene protein (Homo sapiens), sequence (P01106 whole entry, looked up, the tested form may be a part): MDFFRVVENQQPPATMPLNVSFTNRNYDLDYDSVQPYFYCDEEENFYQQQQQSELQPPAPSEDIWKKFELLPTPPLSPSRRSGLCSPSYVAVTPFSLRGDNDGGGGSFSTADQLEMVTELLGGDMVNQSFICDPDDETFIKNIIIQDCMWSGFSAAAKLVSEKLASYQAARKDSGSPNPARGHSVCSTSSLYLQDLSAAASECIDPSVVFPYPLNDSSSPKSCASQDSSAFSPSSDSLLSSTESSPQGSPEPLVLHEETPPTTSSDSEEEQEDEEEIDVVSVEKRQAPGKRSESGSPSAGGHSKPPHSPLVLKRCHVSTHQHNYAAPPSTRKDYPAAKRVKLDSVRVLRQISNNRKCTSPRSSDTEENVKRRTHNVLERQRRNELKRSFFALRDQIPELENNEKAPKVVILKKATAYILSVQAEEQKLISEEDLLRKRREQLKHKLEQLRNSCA
Bile acid receptor (Homo sapiens), sequence (Q96RI1 whole entry, looked up, the tested form may be a part): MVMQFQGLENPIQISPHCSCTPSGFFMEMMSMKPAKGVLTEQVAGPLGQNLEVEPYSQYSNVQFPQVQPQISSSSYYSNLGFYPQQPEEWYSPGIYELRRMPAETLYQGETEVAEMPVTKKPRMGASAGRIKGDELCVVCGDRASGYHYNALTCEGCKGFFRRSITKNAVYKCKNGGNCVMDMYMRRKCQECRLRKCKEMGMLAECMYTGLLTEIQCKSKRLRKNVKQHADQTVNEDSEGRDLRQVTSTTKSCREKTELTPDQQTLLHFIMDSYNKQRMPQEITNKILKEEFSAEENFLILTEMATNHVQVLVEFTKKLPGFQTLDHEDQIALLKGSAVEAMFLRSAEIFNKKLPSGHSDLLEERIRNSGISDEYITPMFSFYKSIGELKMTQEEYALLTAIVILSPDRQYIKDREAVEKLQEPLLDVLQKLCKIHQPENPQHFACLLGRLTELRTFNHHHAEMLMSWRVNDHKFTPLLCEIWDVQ
Oxysterols receptor LXR-beta (Homo sapiens), sequence (P55055 whole entry, looked up, the tested form may be a part): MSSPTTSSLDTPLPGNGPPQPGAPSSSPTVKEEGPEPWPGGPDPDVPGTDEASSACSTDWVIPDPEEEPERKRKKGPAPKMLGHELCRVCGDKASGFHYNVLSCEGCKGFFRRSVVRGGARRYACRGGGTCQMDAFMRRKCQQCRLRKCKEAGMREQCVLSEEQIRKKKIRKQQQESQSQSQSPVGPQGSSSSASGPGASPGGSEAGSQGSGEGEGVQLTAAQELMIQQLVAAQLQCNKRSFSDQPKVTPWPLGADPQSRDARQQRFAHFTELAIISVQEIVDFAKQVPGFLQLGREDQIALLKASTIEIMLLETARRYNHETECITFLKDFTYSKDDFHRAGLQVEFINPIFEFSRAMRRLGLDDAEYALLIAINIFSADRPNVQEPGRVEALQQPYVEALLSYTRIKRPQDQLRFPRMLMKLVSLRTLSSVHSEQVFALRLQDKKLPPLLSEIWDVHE
Transcriptional activator Myb (Homo sapiens), sequence (P10242 whole entry, looked up): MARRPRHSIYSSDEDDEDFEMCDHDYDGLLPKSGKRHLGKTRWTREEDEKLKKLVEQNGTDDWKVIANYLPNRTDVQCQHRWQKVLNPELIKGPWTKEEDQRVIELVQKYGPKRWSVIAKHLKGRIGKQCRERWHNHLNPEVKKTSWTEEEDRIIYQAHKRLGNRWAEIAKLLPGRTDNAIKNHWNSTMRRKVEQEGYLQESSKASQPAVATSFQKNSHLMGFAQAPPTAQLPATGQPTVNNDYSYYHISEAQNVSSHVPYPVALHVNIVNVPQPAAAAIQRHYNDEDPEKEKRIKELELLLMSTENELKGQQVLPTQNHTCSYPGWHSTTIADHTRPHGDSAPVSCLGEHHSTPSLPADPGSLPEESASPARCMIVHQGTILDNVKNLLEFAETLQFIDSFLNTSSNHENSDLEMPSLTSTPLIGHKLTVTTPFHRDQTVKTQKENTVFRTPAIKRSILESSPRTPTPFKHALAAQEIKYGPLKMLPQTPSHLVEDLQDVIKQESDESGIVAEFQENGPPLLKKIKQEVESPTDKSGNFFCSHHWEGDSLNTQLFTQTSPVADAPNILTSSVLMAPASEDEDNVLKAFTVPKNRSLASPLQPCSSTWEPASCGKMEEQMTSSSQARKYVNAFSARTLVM
Nuclear respiratory factor 1 (Homo sapiens), sequence (Q16656 whole entry, looked up): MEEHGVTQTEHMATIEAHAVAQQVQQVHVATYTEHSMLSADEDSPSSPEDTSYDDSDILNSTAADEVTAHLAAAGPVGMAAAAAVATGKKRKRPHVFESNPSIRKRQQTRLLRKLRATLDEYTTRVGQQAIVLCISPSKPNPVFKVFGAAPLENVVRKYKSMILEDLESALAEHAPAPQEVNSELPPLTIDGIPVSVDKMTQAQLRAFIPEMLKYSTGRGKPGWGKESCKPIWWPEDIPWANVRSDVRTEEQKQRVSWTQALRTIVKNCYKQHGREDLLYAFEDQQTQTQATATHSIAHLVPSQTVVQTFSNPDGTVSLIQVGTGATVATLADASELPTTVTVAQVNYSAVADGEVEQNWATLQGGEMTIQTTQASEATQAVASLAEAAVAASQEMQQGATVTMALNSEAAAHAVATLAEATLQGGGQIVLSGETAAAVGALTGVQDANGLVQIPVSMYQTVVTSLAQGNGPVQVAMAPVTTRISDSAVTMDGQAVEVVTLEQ
Steroid hormone receptor ERR1 (Homo sapiens), sequence (P11474 whole entry, looked up, the tested form may be a part): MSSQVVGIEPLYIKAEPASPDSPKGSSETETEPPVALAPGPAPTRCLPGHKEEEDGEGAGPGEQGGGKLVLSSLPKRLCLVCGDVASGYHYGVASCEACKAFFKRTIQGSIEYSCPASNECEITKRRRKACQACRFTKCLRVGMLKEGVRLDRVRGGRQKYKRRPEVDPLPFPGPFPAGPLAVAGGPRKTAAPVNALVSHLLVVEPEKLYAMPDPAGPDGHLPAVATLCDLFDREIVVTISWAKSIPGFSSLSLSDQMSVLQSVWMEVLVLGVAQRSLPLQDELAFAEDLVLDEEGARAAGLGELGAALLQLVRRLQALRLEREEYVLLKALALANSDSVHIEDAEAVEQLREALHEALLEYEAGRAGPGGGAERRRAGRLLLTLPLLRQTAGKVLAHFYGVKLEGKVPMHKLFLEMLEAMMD

For orientation: AC50 means the midpoint of the concentration-response curve, whichever way the signal moves. On to `CCCN(C1CCN(C(=O)C2CCNCC2)CC1)[C@@H]1CCc2ccc(OC)cc2C1`, for which the call in [1], in experiment [2], in [3], in experiment [4], in experiment [6] and in experiment [7] was inactive. For the same molecule, the molecule was called inactive in [8], in experiment [9], in experiment [10], in experiment [11] and in [12]. The AC50 in [5] is 153 µM (active).
In the case of `CCOCCOCCOCCO`, the molecule was called inactive in experiment [1], in [2], in experiment [3], in [5], in experiment [6] and in experiment [13]. In addition, the outcome in [9], in experiment [14], in [11], in experiment [12] and in experiment [15] was inactive.
For `CCCCC(CC)COC(=O)CCCCCCCCC(=O)OCC(CC)CCCC` (configuration not stated), the call in experiment [1], in [2], in experiment [3], in [5], in experiment [6] and in [7] was inactive. Further, the result in experiment [8], in experiment [9], in [10], in [14], in experiment [11] and in experiment [12] was inactive. In addition, the result in [15] was inactive.
On to `Cn1c(=O)cc(Oc2ccc(F)cc2F)c2cnc(NCC(C)(C)O)nc21`, for which the call in experiment [1], in experiment [2], in [3], in [5], in experiment [6] and in experiment [7] was inactive. For the same molecule, the call in [16], in experiment [8], in [9], in experiment [17], in experiment [10] and in experiment [14] was inactive. The values for the AC50 in experiment [11] and in [12] were 51.6 µM (active) and 9.46 µM (active), respectively.
Turning to `CC(C)c1cccc(C(C)C)c1N1C(=O)c2ccc(O)cc2C1=O`, the result in experiment [1], in [2], in [6], in experiment [7], in [9] and in experiment [10] was inactive. In addition, in experiment [14], the call was inactive. The AC50 in experiment [3] was 33.9 µM (active); in [5], 100 µM (active); in [16], 19.8 µM (active); in experiment [11], 152 µM (active); in [12] it was 62.9 µM (active).
As to `CC[C@H](C)C(=O)O[C@H]1C[C@@H](C)C=C2C=C[C@H](C)[C@H](CC[C@@H]3C[C@@H](O)CC(=O)O3)[C@H]21`, the molecule was called inactive in [1], in experiment [2], in experiment [5], in experiment [6], in experiment [7] and in experiment [16]. Besides, the molecule was called inactive in experiment [8], in experiment [17], in experiment [10], in [14], in experiment [11] and in experiment [12]. Also, the half-maximal activity concentration (AC50) in experiment [3] was 4.47 µM (active).
Turning to `CCCCCCCCO`, the outcome in [1], in experiment [2], in [3], in experiment [5], in experiment [6] and in [13] was inactive. Also, the molecule was classed as inactive in experiment [7], in [14], in experiment [11] and in experiment [12].
In the case of `CC1=CC(=O)CC(C)(C)C1`, the outcome in [1], in [2], in experiment [3], in experiment [5], in [6] and in [7] was inactive. Besides, the outcome in [17], in experiment [14], in experiment [11], in [12] and in experiment [15] was inactive.
For `Fc1ccccc1[C@@H](F)COC1CCC(Nc2ncnc3[nH]ncc23)CC1` (some centres not stated), the result in [1], in experiment [2], in [5], in experiment [6], in experiment [10] and in experiment [12] was inactive. The figures for the AC50 in experiment [3], in experiment [16] and in experiment [11] were 26 µM (active), 25.6 µM (active) and 9.56 µM (active), respectively.
As for `COc1ccc(/C=C/S(=O)(=O)NC(=O)c2ccc(C)cc2Cl)cc1`, the molecule was called inactive in [1], in [2], in [3], in [5], in experiment [6] and in experiment [7]. Also, the outcome in [8], in experiment [9], in experiment [10], in experiment [11], in [12] and in experiment [15] was inactive.

The values above are taken from PubChem BioAssay (EPA / NIEHS).
